Sm TGR block – S. mansoni TGR enzyme inhibition; Q962Y6; purified TGR, DTNB reduction, TNB absorbance 405 nm; Potency, µM (series often up to 114 µM), inactives show top-dose activity change, negative = inhibition, hits mostly inhibitors; hit rate 3% among 360,000; AID 485364; note: % is set by controls: 0 for no effect and ±100 for the full control effect; nearly all actives have a fitted effect of over 60% in size
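TGR 20 nM + NADPH 100 uM (dispensed conc.), cpd preinc 15 min RT; start with NADPH (500 uM addition) then DTNB (15 mM addition). Kinetic TNB absorbance, 405 nm filter. Four-parameter Hill fit across titration.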
RE007 growth inh – less growth of the S. pombe RE007 Vpr strain; S. pombe RE007 Vpr strain, BacTiter-Glo ATP luminescence, 24 h; Potency, µM (series often up to 92.2 µM), for the others: top-dose activity change, negative = less growth, most hits filed as inhibitors; hit rate 0.21% among 360,000; active = well fitted falling curve with a large enough effect; inconclusive = small, poorly fitted or top-dose-only effect; inactive = no such curve, though single readings can be large or run the other way; note: % is set by controls: 0 for no effect and ±100 for the full control effect; nearly all actives have a fitted effect of over 50% in size
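Fission yeast RE007 carrying one integrated HIV-1 vpr copy, seeded at OD 0.01 in PMG+AL medium with 23 nL pinned compound. Grown 24 h at 30 degrees; viability read by BacTiter-Glo luminescence after 5 min.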
Tb PYK inh – inhibitors of Trypanosoma brucei pyruvate kinase | Potency, µM (top dose mostly 76.8 µM), for the others: at the top dose activity, negative = inhibition, actives largely listed as inhibitors | hit rate 0.12% among 410,000 | Q57TT1 | TbPYK enzyme, Kinase-Glo Plus ATP luminescence, 45 min; note: % is set by controls: 0 for no effect and ±100 for the full control effect; nearly all actives have a fitted effect of over 50% in size
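In this concentration-response screen, enzyme-free wells defined baseline while DMSO plates tracked drift. Each reaction combined TbPYK, substrate, compound and 130 uM ADP for 45 min at room temperature. Kinase-Glo Plus luminescence gave the signal.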
NS1 function inh – inhibitors of influenza NS1 protein function. Potency, µM (highest dose often 46.1 µM), without a hit: top-dose activity, positive = more growth. hit rate 0.4% among 270,000. AID 2326; calls by dose curve; note: actives are rising curves; nearly all actives have a fitted effect of over 50% in size
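Read-out: OD600 growth recovery of NS1-expressing budding yeast. Cells grown overnight at 30C in -URA glucose medium, washed, resuspended and diluted 1:100 in 2% galactose assay medium, pH 6.0. Same strain lacking NS1 served as positive control.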
LmPK inhibitor – LmPK (Leishmania mexicana) enzyme inhibition. hit rate 0.37% among 290,000. purified LmPK, Kinase-Glo ATP luminescence, 1 h. Potency, µM (top dose mostly 57.5 µM), inactives show at the highest dose activity change, negative = inhibition, most hits filed as inhibitors. AID 1721; note: % is set by controls: 0 for no effect and ±100 for the full control effect
Target sequence (Q27686 whole entry, looked up): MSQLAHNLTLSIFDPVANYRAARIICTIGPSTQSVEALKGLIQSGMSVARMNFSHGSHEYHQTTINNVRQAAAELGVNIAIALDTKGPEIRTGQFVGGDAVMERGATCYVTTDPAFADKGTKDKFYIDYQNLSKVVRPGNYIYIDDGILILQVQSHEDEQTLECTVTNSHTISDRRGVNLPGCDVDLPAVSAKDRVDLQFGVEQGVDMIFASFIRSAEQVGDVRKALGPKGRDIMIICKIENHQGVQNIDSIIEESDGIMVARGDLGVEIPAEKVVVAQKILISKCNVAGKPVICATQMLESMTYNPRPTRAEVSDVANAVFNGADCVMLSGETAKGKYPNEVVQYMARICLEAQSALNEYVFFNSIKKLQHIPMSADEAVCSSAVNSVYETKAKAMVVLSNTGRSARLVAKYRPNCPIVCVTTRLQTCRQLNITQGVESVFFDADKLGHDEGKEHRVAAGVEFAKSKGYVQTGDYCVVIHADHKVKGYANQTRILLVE
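0.1 nM LmPK, 0.5 mM PEP, 0.1 mM ADP; 50 mM imidazole pH 7.2, 7 mM MgCl2, 50 mM KCl; 1 h RT. Kinase-Glo luminescence readout, normalized to no-enzyme (full inhibition) and uninhibited wells.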
SARS PLpro yeast – blocks SARS-CoV papain-like protease in a yeast assay; Potency, µM (series often up to 32.9 µM), for the others: at the top dose activity, positive = growth rescue, usual class: activators; hit rate 0.19% among 330,000; S. cerevisiae expressing SARS-CoV PLpro, growth rescue; AID 485353; calls by dose curve; note: 0% is about no effect; nearly all actives have a fitted effect of over 55% in size
* hit, by the source's call; [ ] = another dose, or the depositor's remark. Hits are enriched below; roughly 3.3% of the tested compounds scored in any of these assays. Unless noted, calls come from the whole dose curve; as a rule, active = well fitted curve in the direction sought with a large enough effect; inconclusive = small, poorly fitted or top-dose-only effect, or another doubt; inactive = no such curve, though single readings can be large; an effect the other way counts as inactive or inconclusive. Potency is the fitted concentration of half-maximal effect.

For O=C1C2=C(C(=O)c3ccccc31)C1O[C@](CCCCN3C(=O)c4ccccc4C3=O)(Cc3c1ccc1ccccc31)O2 the results were Sm TGR block -29%[22.9 µM], NS1 function inh 25%, LmPK inhibitor 1%[11.5 µM] and SARS PLpro yeast -3%[6.58 µM].
For Cc1oc(-c2nc3ccccc3n2C)cc1C(=O)c1ccccc1 the results were Sm TGR block 25µM*, RE007 growth inh inconclusive, Tb PYK inh 32µM*, NS1 function inh -80%, LmPK inhibitor 13µM* and SARS PLpro yeast -69%.
Screening COc1cccc(N2CC(C(=O)Nc3nnc(SCC(=O)NCc4ccco4)s3)CC2=O)c1 (stereo not drawn) returned Sm TGR block 50µM*, RE007 growth inh 26%, Tb PYK inh -1%, NS1 function inh 7%, LmPK inhibitor -1% and SARS PLpro yeast -2%.
`CCCOc1ccc(/C=C/C(=O)Nc2sc(C)c(C)c2C(=O)OCC)cc1OC` gave Sm TGR block -2% and Tb PYK inh inconclusive.
CCOc1ccccc1NC(=O)Nc1cc2c(cc1N1CCCCC1)n(CC)c(=O)n2CC was read as Sm TGR block -12% and Tb PYK inh -10%.
COC(=O)c1cc(Cl)ccc1NC(=O)Cn1c(C)cc(C)c(C#N)c1=O was read as Sm TGR block -1% and Tb PYK inh -6%.
`N#CCCSC(=S)[C@H]1CCCC1=N` gave NS1 function inh 2%.
Cc1ccc(N2C(=O)/C(=C/c3ccc(CN(CCC#N)S(C)(=O)=O)o3)C(=O)NC2=S)cc1C was read as Sm TGR block 3.2µM*, NS1 function inh 16%, LmPK inhibitor 3% and SARS PLpro yeast -4%.
For CC1=CC(C#N)(C#N)C(C#N)(C#N)C(c2ccccc2)N1 (stereo not drawn) the results were Sm TGR block 22µM*, NS1 function inh 14%, LmPK inhibitor 7% and SARS PLpro yeast 13%.
`S=c1[nH]nc(-c2ccccc2Cl)n1Cc1ccccc1` gave Sm TGR block 4%, RE007 growth inh 4%, Tb PYK inh 6.3µM*, NS1 function inh 1%, LmPK inhibitor -5% and SARS PLpro yeast 1%.
Screening COc1ccc(NC(=O)CSc2oc(-c3ccc(F)cc3)nc2S(=O)(=O)c2ccc(C)cc2)c(OC)c1 returned Sm TGR block 45µM* and Tb PYK inh 7%.
`O=C(O)c1ccc(-c2ccc(/C=c3/sc4nc5ccccc5n4c3=O)o2)cc1Cl` gave Sm TGR block 28µM*, RE007 growth inh 7%, Tb PYK inh inconclusive, NS1 function inh 0%, LmPK inhibitor 9% and SARS PLpro yeast 2%.
`O=C(CCc1ccccc1)NCc1ccccc1` gave Sm TGR block 2%, RE007 growth inh -1%, Tb PYK inh 1%, LmPK inhibitor -5% and SARS PLpro yeast -1%.
For Cc1ccc(-n2ncc(C(=O)N3CCc4ccccc4C3)c2NC(=O)c2ccco2)cc1C the results were Sm TGR block 32µM*, RE007 growth inh 2%, Tb PYK inh -6%, NS1 function inh 6%, LmPK inhibitor 3% and SARS PLpro yeast 16%.
`COc1cc(NC(=O)CCCOc2cc(=O)n(C)c3ccccc23)cc(OC)c1OC` gave Sm TGR block -8% and Tb PYK inh -2%.
CCOc1ccc(NC(=O)CN(C)C(=O)c2c(C)nn(-c3ccccc3)c2Cl)cc1OCC was read as Sm TGR block 6%, RE007 growth inh 2%, Tb PYK inh -1% and SARS PLpro yeast 5%.

Screening data as filed in PubChem BioAssay.
